Measured values reported in PubChem BioAssay (EPA / NIEHS).
The source made the active and inactive calls. Rule for the calls: active = hit-call score of the fitted dose curve at least 0.9, where 1 is the maximum; inactive = score below 0.9.

Experiments:
[1] = BSK_hDFCGF_SRB: Viability Assessment in the BioMAP Diversity Plus: hDFCGF Assay (AID 2283061); settings: primary human foreskin fibroblasts;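 note: cells exposed to compound for 24 h before the read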
In short: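 Viability was read as total protein: after 10% TCA fixation, wells were stained with 0.1% sulforhodamine B and read at 560 nm. Primary human foreskin fibroblasts were dosed for 24 h, with bidirectional fitting versus DMSO.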

[2] = read-out: Monokine induced gamma interferon (MIG), CXCL9 (gene 4283); assay: BSK_hDFCGF_MIG: BioMAP Diversity Plus: hDFCGF Assay for Monokine induced gamma interferon (MIG) Biomarker Activity (AID 2283063); settings: primary human foreskin fibroblasts; actives raise or lower the signal
In short: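 Human primary foreskin fibroblasts in the hDFCGF system, exposed to test chemical for 24 h; MIG measured by ELISA. Bidirectional curve fitting against DMSO negative control as activity baseline.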

[3] = read-out: Matrix Metallopeptidase 1 (MMP1), MMP1 (gene 4312); assay: BSK_hDFCGF_MMP1: BioMAP Diversity Plus: hDFCGF Assay for Matrix Metallopeptidase 1 (MMP1) Biomarker Activity (AID 2283064); settings: primary human foreskin fibroblasts; actives raise or lower the signal
In short: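 MMP1 levels quantified by ELISA 24 h after dosing human dermal fibroblast cultures, with parallel SRB total-protein staining for overt cytotoxicity. Data fitted in both directions against DMSO baseline.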

[4] = read-out: Vascular cell adhesion molecule 1 (VCAM1), VCAM1 (gene 7412); assay: BSK_hDFCGF_VCAM1: BioMAP Diversity Plus: hDFCGF Assay for Vascular cell adhesion molecule 1 (VCAM1) Biomarker Activity (AID 2283065); settings: primary human foreskin fibroblasts; actives raise or lower the signal;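 for AC50: VCAM-1 protein level quantified by ELISA after 24 h chemical exposure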
In short: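 ELISA readout of VCAM-1 on human dermal fibroblast primary cultures, 24 h after chemical exposure. Gain or loss of signal fitted in both directions against DMSO baseline.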

[5] = read-out: Plasminogen activator inhibitor-1 (PAI1), SERPINE1 (gene 5054); assay: BSK_hDFCGF_PAI1: BioMAP Diversity Plus: hDFCGF Assay for Plasminogen activator inhibitor-1 (PAI1) Biomarker Activity (AID 2283066); settings: primary human foreskin fibroblasts; actives raise or lower the signal
In short: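 Human skin fibroblast cultures receive chemical for 24 h before PAI-1 is measured by ELISA; signal changes are fitted bidirectionally against DMSO-treated wells.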

[6] = read-out: Intercellular Adhesion Molecule 1 (ICAM1), ICAM1 (gene 3383); assay: BSK_KF3CT_ICAM1: BioMAP Diversity Plus: KF3CT Assay for Intercellular Adhesion Molecule 1 (ICAM1) Biomarker Activity (AID 2283067); settings: primary human keratinocytes with fibroblasts; actives raise or lower the signal
In short: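 Cell-surface ICAM-1 was measured by ELISA 24 h after dosing primary human skin keratinocytes co-cultured with fibroblasts. Parallel SRB staining tracked overt cytotoxicity. Gain or loss of signal was fitted relative to DMSO.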

[7] = read-out: Interferon-gamma inducible Protein 10 (IP10), CXCL10 (gene 3627); assay: BSK_KF3CT_IP10: BioMAP Diversity Plus: KF3CT Assay for Interferon-gamma inducible Protein 10 (IP10) Biomarker Activity (AID 2283068); settings: primary human keratinocytes with fibroblasts; actives raise or lower the signal
In short: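 Signal is secreted/surface IP-10 by ELISA in a human primary skin co-culture of keratinocytes and foreskin fibroblasts, taken 24 h post-dosing; DMSO served as negative control.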

[8] = BSK_KF3CT_SRB: Viability Assessment in the BioMAP Diversity Plus: KF3CT Assay (AID 2283069); settings: primary human keratinocytes with fibroblasts;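 note: total protein by sulforhodamine B staining as a cytotoxicity measure; read 24 h after compound addition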
In short: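 Cytotoxicity was gauged by SRB staining (0.1% SRB, 10% TCA fixation, 560 nm) of parallel cultures at 24 h. The cells were primary human skin keratinocytes co-cultured with fibroblasts, and activity was fitted in both directions against DMSO.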

[9] = read-out: Interleukin-1 alpha (IL1a), IL1A (gene 3552); assay: BSK_KF3CT_IL1a: BioMAP Diversity Plus: KF3CT Assay for Interleukin-1 alpha (IL1a) Biomarker Activity (AID 2283070); settings: primary human keratinocytes with fibroblasts; actives raise or lower the signal
In short: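 IL-1a was detected by ELISA 24 h after chemical treatment of a co-culture of human skin keratinocytes and foreskin fibroblasts. Gain or loss of signal was fitted against the DMSO baseline.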

[10] = read-out: Transforming growth factor beta 1 (TGFb1), TGFB1 (gene 7040); assay: BSK_KF3CT_TGFb1: BioMAP Diversity Plus: KF3CT Assay for Transforming growth factor beta 1 (TGFb1) Biomarker Activity (AID 2283072); settings: primary human keratinocytes with fibroblasts; actives raise or lower the signal
In short: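 TGF-b1 ELISA on a 24 h dosed co-culture of human keratinocytes and foreskin fibroblasts; cytotoxicity tracked in parallel cultures by SRB staining.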

[11] = read-out: C-C motif chemokine 2 (Homo sapiens) (UniProt P13500); assay: BSK_KF3CT_MCP1: BioMAP Diversity Plus: KF3CT Assay for Monocyte Chemoattractant Protein 1 (MCP1/CCL2) Biomarker Activity (AID 2283073); settings: primary human keratinocytes with fibroblasts; actives raise or lower the signal
In short: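 ELISA read-out of MCP-1, 24 h post-dose, in primary human skin keratinocytes co-cultured with fibroblasts. Parallel SRB staining monitors cytotoxicity; changes fitted both directions relative to DMSO.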

[12] = read-out: Matrix Metallopeptidase 9 (MMP9), MMP9 (gene 4318); assay: BSK_KF3CT_MMP9: BioMAP Diversity Plus: KF3CT Assay for Matrix Metallopeptidase 9 (MMP9) Biomarker Activity (AID 2283074); settings: primary human keratinocytes with fibroblasts; actives raise or lower the signal;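 for AC50: MMP9 protein level quantified by ELISA in the co-culture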
In short: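 MMP-9 quantified by ELISA after 24 h chemical treatment of primary human skin keratinocyte/fibroblast co-cultures; gain or loss fitted against DMSO, with parallel SRB staining (0.1% SRB, 560 nm) for overt cytotoxicity.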

[13] = read-out: urokinase plasminogen activator (uPA), PLAU (gene 5328); assay: BSK_KF3CT_uPA: BioMAP Diversity Plus: KF3CT Assay for urokinase plasminogen activator (uPA) Biomarker Activity (AID 2283075); settings: primary human keratinocytes with fibroblasts; actives raise or lower the signal
In short: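 ELISA read-out of uPA 24 h after dosing human skin keratinocytes co-cultured with foreskin fibroblasts. Signal change fitted both ways relative to DMSO; sulforhodamine B on parallel cultures marks overt cytotoxicity.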

[14] = read-out: CD40, CD40 (gene 958); assay: BSK_LPS_CD40: BioMAP Diversity Plus: LPS Assay for CD40 Biomarker Activity (AID 2283076); settings: primary human HUVEC with PBMC; actives raise or lower the signal
In short: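 In the LPS system of human endothelial cells with peripheral blood mononuclear cells, CD40 levels were read by ELISA 24 h post-treatment. Signal changes in either direction were fitted against the DMSO baseline, with parallel SRB protein staining.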

[15] = read-out: E-selectin (Homo sapiens) (UniProt P16581); assay: BSK_LPS_Eselectin: BioMAP Diversity Plus: LPS Assay for Eselectin Biomarker Activity (AID 2283077); settings: primary human HUVEC with PBMC; actives raise or lower the signal
In short: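 E-selectin ELISA on LPS-stimulated endothelial cell/PBMC co-cultures, read 24 h post-treatment; gains and losses fitted against DMSO. Parallel SRB staining (0.1% SRB after 10% TCA fixation, 560 nm) flags overt cytotoxicity.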

[16] = read-out: Interleukin-8 (IL8), CXCL8 (gene 3576); assay: BSK_LPS_IL8: BioMAP Diversity Plus: LPS Assay for Interleukin-8 (IL8) Biomarker Activity (AID 2283078); settings: primary human HUVEC with PBMC; actives raise or lower the signal
In short: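 ELISA read-out of IL-8 after 24 h chemical treatment of LPS-activated endothelial/PBMC human primary co-cultures. Changes either up or down relative to DMSO; overt cytotoxicity checked by sulforhodamine B staining in parallel wells.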

[17] = BSK_LPS_SRB: Viability Assessment in the BioMAP Diversity Plus: LPS Assay (AID 2283079); settings: primary human HUVEC with PBMC;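 note: total protein by sulforhodamine B absorbance as a cytotoxicity measure; measured one day after compound addition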
In short: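 SRB viability endpoint: cells fixed with 10% TCA, stained with 0.1% SRB, read at 560 nm, 24 h post-dose. HUVEC/PBMC co-culture; signal change in either direction scored relative to DMSO.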

[18] = read-out: Interleukin-1 alpha (IL1a), IL1A (gene 3552); assay: BSK_LPS_IL1a: BioMAP Diversity Plus: LPS Assay for Interleukin-1 alpha (IL1a) Biomarker Activity (AID 2283080); settings: primary human HUVEC with PBMC; actives raise or lower the signal
In short: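 Readout is IL-1a level by ELISA, 24 h post-dose, fitted as gain or loss relative to DMSO. System: LPS-activated human primary co-culture of vascular endothelium and peripheral blood mononuclear cells, with parallel SRB total-protein cytotoxicity.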

[19] = read-out: TIMP metallopeptidase inhibitor 2 (TIMP2), TIMP2 (gene 7077); assay: BSK_KF3CT_TIMP2: BioMAP Diversity Plus: KF3CT Assay for TIMP metallopeptidase inhibitor 2 (TIMP2) Biomarker Activity (AID 2283071); settings: primary human keratinocytes with fibroblasts; actives raise or lower the signal
In short: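 Measurements come from ELISA detection of TIMP-2 at 24 hours in a dosed human keratinocyte and foreskin fibroblast co-culture. DMSO serves as negative control and baseline.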

Measured: AC50

Chain of E-selectin (Homo sapiens) (P16581 whole entry, looked up): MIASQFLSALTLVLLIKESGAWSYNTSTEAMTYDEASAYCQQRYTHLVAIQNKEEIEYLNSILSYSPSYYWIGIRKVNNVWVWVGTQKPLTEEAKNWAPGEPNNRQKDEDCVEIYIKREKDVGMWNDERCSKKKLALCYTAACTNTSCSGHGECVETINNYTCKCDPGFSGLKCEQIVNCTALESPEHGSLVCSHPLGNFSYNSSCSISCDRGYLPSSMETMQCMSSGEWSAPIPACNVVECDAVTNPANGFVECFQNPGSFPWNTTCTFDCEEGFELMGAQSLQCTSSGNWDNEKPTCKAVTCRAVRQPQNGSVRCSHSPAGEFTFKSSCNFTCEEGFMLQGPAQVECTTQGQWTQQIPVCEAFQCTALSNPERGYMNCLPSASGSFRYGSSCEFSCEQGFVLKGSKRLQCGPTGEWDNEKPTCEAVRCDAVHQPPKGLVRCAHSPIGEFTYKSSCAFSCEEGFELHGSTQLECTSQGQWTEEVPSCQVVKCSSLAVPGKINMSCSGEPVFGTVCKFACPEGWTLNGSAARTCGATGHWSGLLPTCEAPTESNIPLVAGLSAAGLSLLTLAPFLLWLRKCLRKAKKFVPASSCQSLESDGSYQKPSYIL

OCCCl
inactive: [1] | [2] | [3] | [4] | [5] | [6] | [7] | [8] | [9] | [10] | [11] | [12] | [13] | [14] | [15] | [16] | [17] | [18]

Cc1ccc(N)c(N)c1
active: [2] 3.65 µM
inactive: [1] | [3] | [4] | [5] | [6] | [8] | [9] | [10] | [11] | [13] | [14] | [15] | [16] | [18]

O=[N+]([O-])c1ccc(Oc2ccc(Cl)cc2Cl)cc1
active: [3] 10.2 µM | [4] 13.5 µM | [14] 20 µM | [18] 27.2 µM
inactive: [1] | [2] | [5] | [6] | [7] | [8] | [9] | [19] | [10] | [11] | [13] | [15] | [16] | [17]

Nc1ccc(Oc2ccc(N)cc2)cc1
inactive: [1] | [2] | [3] | [4] | [5] | [6] | [7] | [8] | [9] | [10] | [11] | [13] | [14] | [15] | [16] | [17] | [18]

CCC[CH2][Sn]([Cl])([CH2]CCC)[CH2]CCC
active: [1] 0.148 µM | [2] 0.369 µM | [3] 0.271 µM | [4] 0.148 µM | [5] 0.296 µM | [6] 0.148 µM | [7] 0.342 µM | [8] 0.422 µM | [9] 0.294 µM | [10] 0.692 µM | [12] 0.292 µM | [13] 0.148 µM | [14] 0.148 µM | [15] 0.148 µM | [16] 0.148 µM | [17] 0.269 µM | [18] 0.344 µM

CCC12COCN1COC2
inactive: [1] | [2] | [3] | [4] | [5] | [6] | [7] | [8] | [9] | [10] | [11] | [12] | [13] | [14] | [15] | [16] | [18]

Clc1ccc(C(c2ccc(Cl)cc2)C(Cl)(Cl)Cl)cc1
active: [1] 10.6 µM | [2] 15.8 µM | [3] 14.8 µM | [4] 9.94 µM | [5] 8.38 µM | [6] 27.7 µM | [7] 16.3 µM | [8] 18.7 µM | [9] 25.1 µM | [19] 11.7 µM | [10] 14.8 µM | [11] 12.7 µM | [13] 20.1 µM | [14] 20 µM | [15] 31.7 µM | [16] 27.4 µM | [17] 28.9 µM | [18] 14.6 µM

c1ccc2c(c1)-c1cccc3cccc-2c13
inactive: [1] | [2] | [3] | [4] | [5] | [6] | [7] | [8] | [9] | [10] | [13] | [14] | [15] | [16] | [18]
active: [12] 28.9 µM
